VACV Venus inh = vaccinia inhibition (Venus reporter) | Vaccinia virus Venus reporter expression, fluorescence | Potency, µM (titrated, usually from 36.5 µM), for the others: at the highest dose activity change, negative = inhibition, usual class: inhibitors | 330,000 compounds, 0.46% hits | AID 720580; calls by dose curve; tested in A549 cells; further: potency means the concentration at half of the fitted maximal effect; nearly all actives have a fitted effect of over 30% in size
LASV entry inh = Lassa virus entry inhibition | Lassa virus pseudotype entry inhibition, cell reporter | Potency, µM (top dose mostly 37.9 µM), without a hit: at the top dose activity change, negative = inhibition, hits mostly inhibitors | 300,000 compounds, 1.2% hits | AID 540256; calls by dose curve; tested in HEK293 cells; further: potency means the concentration at half of the fitted maximal effect; nearly all actives have a fitted effect of over 50% in size
HCMV inh = blocks human cytomegalovirus replication | 410,000 compounds, 4.5% hits | HFF cells, HCMV-luciferase reporter, 72 h; stronger effect = lower value | activity change, negative = inhibition, % at 57.5 µM | AID 1259415; in the data active means activity change below about -60%; inconclusive means no clear call, values can overlap the other calls; inactive means above about -39%
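After 16 h attachment at 37C, HFF cells received test compound and HCMV-luciferase (1 PFU/cell); reporter luminescence read 72 h later, data normalized against buffer-only and known inhibitor Salinomycin.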
VACV mCherry inh = vaccinia inhibition (mCherry reporter); Vaccinia virus mCherry reporter infection, fluorescence; Potency, µM (top dose mostly 36.5 µM), for the others: top-dose activity change, negative = inhibition, hits mostly inhibitors; 310,000 compounds, 0.63% hits; AID 720579; calls by dose curve; tested in A549 cells; further: potency means the concentration at half of the fitted maximal effect; nearly all actives have a fitted effect of over 35% in size
FMDV antiviral = blocks foot and mouth disease virus | FMDV antiviral cell-based qHTS | 410,000 compounds, 1.2% hits | Potency, µM (titrated, usually from 57.9 µM), inactives show at the top dose activity change, negative = inhibition, actives largely listed as inhibitors | AID 1159524; calls by dose curve; tested in HEK293T cells; further: read-out not given here; potency means the concentration at half of the fitted maximal effect; nearly all actives have a fitted effect of over 45% in size
MARV entry inh = Marburg virus entry inhibition; Marburg virus pseudotyped entry inhibition, cell reporter; Potency, µM (highest dose often 37.8 µM), for inactives: top-dose activity change, negative = inhibition, hits mostly inhibitors; 300,000 compounds, 1.8% hits; AID 540276; calls by dose curve; tested in HEK293 cells; further: potency means the concentration at half of the fitted maximal effect
An asterisk follows results filed as active; i = inactive; ? = inconclusive; · = no result given; + = active, no number; ! = not active in a repeat; [ ] = another dose, or the depositor's remark. Most compounds without a hit are left out; they make up all but 6.5% or so of the library. On the % scale 0 is the no-effect control and ±100 the full control effect.

SMILES	VACV Venus inh	LASV entry inh	HCMV inh	VACV mCherry inh	FMDV antiviral	MARV entry inh
CCCCCOc1ccc(NC(=O)c2cc(SC)ccc2Cl)cc1	-1%	8%	-60*	-4%	-11%	-1%
CCOc1cccc2sc(N(Cc3cccnc3)C(=O)C3CCCCC3)nc12	-8%	-26%[46.1 µM]	+	-23%	-3%	·
COc1ccccc1C(=O)N[C@@H]1c2ccccc2C2(CCN(Cc3nccs3)CC2)[C@H]1OC	-6%	·	·	-21%	-14%	·
Cc1ccccc1NC(=S)N(Cc1ccccn1)Cc1ccccc1Cl	-7%	?	?	-14%	28%	?
Nn1c(C2COc3ccccc3O2)n[nH]c1=S (stereo not given)	·	·	-39	·	2%	·
COc1ccc(OC)c(S(=O)(=O)N2CCC(C(=O)Nc3cccc(C(F)(F)F)c3)CC2)c1	?	-30%	?	·	25µM*	?
Cc1cccc(OCC(=O)Nc2ccc(N3CCN(C(=O)c4ccccc4)CC3)cc2)c1	-21%	-11%	-36	-1%	28µM*	?
COc1ccccc1NC(=O)c1c(N=Cc2c(O)ccc3ccccc23)cnn1C	-26%	?	-89*	?	?	?
CNC(=O)CSc1nnc(-c2ccccc2)n1C	8%	·	-21	i	251µM*	·
O=S(=O)(c1ccc(Cl)cc1)N1CCCC(c2nc(-c3ccc(F)cc3)no2)C1 (stereo not given)	-20%	·	20	i	-6%	·
COc1ccc(CCNc2oc(COc3ccccc3F)nc2C#N)cc1	·	-11%	-3	·	1%	5%
O=C(N/N=C/c1cccs1)C1COc2ccccc2O1 (stereo not given)	-28%	?	-10	-16%	·	-19%
CCOc1ccc(N2C(=O)C3=C(C(c4ccc(Cl)cc4)=NCCN3)C2c2cccnc2)cc1 (stereo not given)	-28%	?	-31	-5%	-3%	11µM*
CCC[C@H]1[C@@H](NC(=O)Nc2cccc(C#N)c2)CC[C@@]23CCCN2C(=O)CCC[C@@H]13	·	·	-17	·	·	·
CCn1cc(CNC(=O)c2ccc(OC3CCN(Cc4ccccn4)CC3)cc2)cn1	-13%	?	-71*	?	?	-1%[46.1 µM]
CCOc1ccc(CCNC(=O)c2cccc(-n3c(C)nc4cccnc43)c2)cc1	-20%	-11%[46.1 µM]	?	i	0%	·
Cc1sc2ncn(CC(=O)NCCCC(=O)Nc3ccc(C(C)C)cc3)c(=O)c2c1C	-5%	?	-76*	-13%	-5%	?
COc1ccc(C(=O)NCC2Cc3cc(C)cc(-c4cc(C(C)=O)ccc4F)c3O2)c(OC)c1OC (stereo not given)	-11%	·	·	i	-18%	·
CCC(C)NCCOCCOc1ccc(Cl)c(C)c1C (stereo not given)	?	?	-83*	-13%	?	?
Cc1nc2ccccc2cc1OCc1ccc(Cl)cc1	·	0%	-75*	·	?	?
CCc1c(C)nc2ncnn2c1N1CCC(C(=O)N2CCN(c3ccccc3)CC2)CC1	·	·	·	·	·	-2%
O=C(COc1ccc(C(=S)N2CCOCC2)cc1)N1CCOCC1	-13%	3%	91	-1%	-5%	?
COc1cc(/C=C2\SC(=S)N(CCC(=O)Nc3ccccc3)C2=O)cc(OC)c1OC	-2%	-11%	-18	0%	-29%	?
S=C(NCc1ccco1)Nc1ccc(Oc2ccc(Cl)cc2)cc1	-11%[7.34 µM]	-6%	-60*	i[7.34 µM]	-6%	-20%[46.1 µM]
CC(C)(C)c1ccc(NC(=O)COC(=O)c2ccccc2OCC(=O)Nc2ccc(Br)cc2)cc1	-25%	·	·	-22%	·	·
SMILES	VACV Venus inh	LASV entry inh	HCMV inh	VACV mCherry inh	FMDV antiviral	MARV entry inh
Cn1c(-c2ccccc2)cnc1NCc1ccc(F)cc1	·	·	141	·	23%	·
Cc1ccc(C(=O)CSC2=C(C#N)C(c3ccco3)C3=C(CC(C)(C)CC3=O)N2)cc1 (stereo not given)	-30%	?	-68*	?	-29%	?
O=C(C[C@@H](c1ccco1)S(=O)(=O)c1ccccc1)c1ccc(F)cc1	·	·	·	·	·	4%
CCN(CCN(C)C)C(=O)C1CCN(S(=O)(=O)c2c(C)noc2/C=C/c2ccccc2F)CC1	?	?	-99*!	i	-4%	·
CCn1cc(CN2CCCC(CO)(Cc3ccc(F)cc3)C2)c2ccccc21 (stereo not given)	-3%	-24%[46.1 µM]	-64*	?	-22%	?
CCOC(=O)N1CCN(C(=O)C2CCCN(S(=O)(=O)c3ccc(F)cc3)C2)CC1 (stereo not given)	-5%	-5%[46.1 µM]	?	-19%	2%	-10%
C/C(=N/NC(=O)CN(c1ccccc1)S(=O)(=O)c1ccccc1)c1ccccc1O	·	·	-98*	·	17%	·
CCN(CC)c1ccc(/C=N/NC(=O)c2cccc(S(=O)(=O)Nc3ccccc3OC)c2)cc1	·	·	-16	·	-12%	·
O=c1c2ccccc2oc2c1ccc1ccccc12	?	·	·	?	45%	·
O=C(OC(C(=O)Nc1ccc(Cl)cc1C(F)(F)F)c1ccccc1)C1=COCCO1 (stereo not given)	-3%	4%	?	-8%	5%	?
COc1ccccc1CN1C[C@@H]2C[C@@H](c3ccccc3C)N3CCC[C@@]23C1=O	-16%	·	-7	-8%	15%	·
Cc1nn(C)c(C)c1CN(Cc1nc(CCC(C)C)no1)C(C)C	-13%	?	-83*	-12%	?	?
CCCCNc1ncnc2sc3c(c12)CCN(CCC)C3	·	·	-62*	·	-25%	·
Cn1cnnc1Sc1ccc(C(=O)OCC(=O)Nc2ccccc2)cc1[N+](=O)[O-]	·	3%	-3	·	?	-1%
COc1cc(-c2noc(C)c2C#Cc2ccc(N)cc2)cc(OC)c1OC	?	·	-19	-30%	10%	·
c1ccc2c(c1)Nc1ccncc1S2	-27%	6%	-71*	?	-15%	20%
O=C(COc1ccc(Cl)cc1Cl)Nc1ccccn1	·	0.52µM*	-80*	·	1.6µM*	?
COC(=O)[C@H](Cc1ccccc1)N1CC(N2CCCC2)CS1(=O)=O (stereo not given in full)	·	·	-17	·	·	·
Cc1ccc(NC(=O)CN(C)C(=O)c2cccnc2Nc2cccc(C(F)(F)F)c2)cc1	·	·	-60*	·	-26%	·
CCCC(=O)NC(C)c1nc2ccccc2n1CC (stereo not given)	5%	·	-3	-9%	-8%	·
